Assay [1] has as its target human Retinoid X Receptor beta (RXRb), RXRB (gene 6257) (UniProt P28702). As to the kind of experiment: ATG_RXRb_TRANS: Attagene TRANS-FACTORIAL HepG2 Assay for human Retinoid X Receptor beta (RXRb) (AID 2283013; active = hit-call score of the fitted dose curve at least 0.9, where 1 is the maximum). The essentials:
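HepG2 cells transiently transfected with multiplexed reporter units driven by GAL4-UAS and exogenous chimeric NR-Gal4 proteins; treated 24 h. Reporter mRNA measured by RT-PCR, 6-FAM labelling and capillary electrophoresis; gain-of-signal fitted versus DMSO baseline.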

For assay [2], the target named is human Thyroid Receptor alpha (THRa1), THRA (gene 7067) (UniProt P10827). As to the kind of experiment: ATG_THRa1_TRANS: Attagene TRANS-FACTORIAL HepG2 Assay for human Thyroid Receptor alpha (THRa1) (AID 2283014; active = hit-call score of the fitted dose curve at least 0.9, where 1 is the maximum). An outline of the steps:
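Reporter transcript induction, read by capillary electrophoresis of 6-FAM-labelled RT-PCR products, reflects activity of a transfected THRa1-Gal4 fusion in HepG2 liver cells. Cells were dosed for 24 h; activity was fitted in the positive direction against DMSO.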

Read-out in assay [3]: E-selectin (Homo sapiens) (UniProt P16581)
Put plainly: BSK_3C_Eselectin: BioMAP Diversity Plus: 3C Assay for Eselectin Biomarker Activity (AID 2283015).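 Note: cell surface E-selectin protein quantified by ELISA 24 h after dosing.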 The following applies: primary human endothelial cells (HUVEC); actives raise or lower the signal. An outline of the steps: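 ELISA read-out of E-selectin on endothelial monolayers after 24 h chemical treatment. Human umbilical vein primary cells served as the system, with DMSO defining baseline activity for bidirectional fitting.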

Read-out in assay [4]: Interleukin-1 alpha (IL1a), IL1A (gene 3552)
As to the kind of experiment: BSK_BE3C_IL1a: BioMAP Diversity Plus: BE3C Assay for Interleukin-1 alpha (IL1a) Biomarker Activity (AID 2283016). The settings on record: primary human bronchial epithelial cells; actives raise or lower the signal. An outline of the steps: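 Human primary bronchial epithelial cells (BE3C system) were dosed with compound and IL-1a measured by ELISA 24 h later. Activity was fitted bidirectionally against DMSO baseline; cytotoxicity was tracked in parallel cultures by SRB total-protein staining.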

Read-out in assay [5]: Monocyte Chemoattractant Protein-1 (MCP1), CCL2 (gene 6347)
Put plainly: BSK_3C_MCP1: BioMAP Diversity Plus: 3C Assay for Monocyte Chemoattractant Protein-1 (MCP1) Biomarker Activity (AID 2283017). The following applies: primary human endothelial cells (HUVEC); actives raise or lower the signal. The essentials:
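ELISA read-out of MCP-1 from human umbilical vein endothelial cell cultures harvested 24 h post-dosing. Gain or loss of signal was fitted relative to DMSO.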

Read-out in assay [6]: Monocyte Chemoattractant Protein-1 (MCP1), CCL2 (gene 6347)
Put plainly: BSK_4H_MCP1: BioMAP Diversity Plus: 4H Assay for Monocyte Chemoattractant Protein-1 (MCP1) Biomarker Activity (AID 2283018). The following applies: primary human endothelial cells (HUVEC); actives raise or lower the signal. An outline of the steps:
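Human umbilical vein endothelial cells (4H system) dosed with chemical; MCP-1 measured by ELISA 24 h after dosing. Bidirectional curve fitting against DMSO negative control as baseline; parallel SRB total-protein staining tracks overt cytotoxicity.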

Read-out in assay [7]: Human Leukocyte Antigen - DR isotype (HLADR), HLA-DRA (gene 3122)
As to the kind of experiment: BSK_3C_HLADR: BioMAP Diversity Plus: 3C Assay for Human Leukocyte Antigen - DR isotype (HLADR) Biomarker Activity (AID 2283019).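 For outcome: ELISA of cell-surface HLA-DR on HUVEC 24 h after dosing.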 The settings on record: primary human endothelial cells (HUVEC); actives raise or lower the signal. An outline of the steps:
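ELISA readout of surface HLA-DR on human umbilical vein endothelium, taken 24 h after chemical treatment. Gain- and loss-of-signal were both fitted relative to DMSO.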

Read-out in assay [8]: Interleukin-8 (IL8), CXCL8 (gene 3576)
As to the kind of experiment: BSK_3C_IL8: BioMAP Diversity Plus: 3C Assay for Interleukin-8 (IL8) Biomarker Activity (AID 2283020). The following applies: primary human endothelial cells (HUVEC); actives raise or lower the signal. An outline of the steps:
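Primary human umbilical vein endothelial cells (3C system) were exposed to test chemical for 24 h, then IL-8 was quantified by ELISA. Responses were fitted bidirectionally against DMSO vehicle as baseline.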

Read-out in assay [9]: Monokine induced gamma interferon (MIG), CXCL9 (gene 4283)
As to the kind of experiment: BSK_3C_MIG: BioMAP Diversity Plus: 3C Assay for Monokine induced gamma interferon (MIG) Biomarker Activity (AID 2283021). The following applies: primary human endothelial cells (HUVEC); actives raise or lower the signal. An outline of the steps: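 Primary human umbilical vein endothelial cells in the 3C system were exposed to chemical for 24 h, after which MIG was quantified by ELISA. Activity was fitted bidirectionally against DMSO as negative control and baseline.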

Assay [10] deals with human Vitamin D Receptor (VDR), VDR (gene 7421) (UniProt P11473). As to the kind of experiment: ATG_VDR_TRANS: Attagene TRANS-FACTORIAL HepG2 Assay for human Vitamin D Receptor (VDR) (AID 2283022; active = hit-call score of the fitted dose curve at least 0.9, where 1 is the maximum). An outline of the steps: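 Steps: transfect HepG2 with GAL4-UAS-driven reporter constructs; dose compounds 24 h; isolate RNA, reverse-transcribe, PCR-amplify with 6-FAM-labelled primer extension and HpaI digestion; quantify fragments by capillary electrophoresis relative to DMSO.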

Assay [11] in a line: BSK_3C_SRB: Viability Assessment in the BioMAP Diversity Plus: 3C Assay (AID 2283023).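 Note: fitted both ways against DMSO so a hit may be signal rise or drop.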 The following applies: primary human endothelial cells (HUVEC). The essentials:
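Absorbance at 560 nm of sulforhodamine B-stained (0.1%) total protein served as a cytotoxicity readout in human umbilical vein endothelial cells, 24 h after chemical treatment. Signal was fitted bidirectionally relative to DMSO.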

Read-out in assay [12]: Matrix Metallopeptidase 1 (MMP1), MMP1 (gene 4312)
Put plainly: BSK_BE3C_MMP1: BioMAP Diversity Plus: BE3C Assay for Matrix Metallopeptidase 1 (MMP1) Biomarker Activity (AID 2283024). The following applies: primary human bronchial epithelial cells; actives raise or lower the signal. The essentials:
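Primary human bronchial epithelial cells were dosed with test chemicals, and MMP1 levels were measured by ELISA 24 h later. Data were fitted bidirectionally against DMSO as the negative control and activity baseline.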

Read-out in assay [13]: Pselectin, SELP (gene 6403)
As to the kind of experiment: BSK_4H_Pselectin: BioMAP Diversity Plus: 4H Assay for Pselectin Biomarker Activity (AID 2283026). The following applies: primary human endothelial cells (HUVEC); actives raise or lower the signal. An outline of the steps:
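Primary human umbilical vein endothelial cells were exposed to test chemical for 24 h, then cell-surface P-selectin was quantified by ELISA. Activity was fitted bidirectionally against DMSO as negative control and baseline.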

Assay [14] is described as follows: BSK_4H_SRB: Viability Assessment in the BioMAP Diversity Plus: 4H Assay (AID 2283027).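 For AC50: curves fitted both ways versus DMSO so AC50 may be loss or gain.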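 Note: cells exposed to compound for 24 h before staining.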 The settings on record: primary human endothelial cells (HUVEC). An outline of the steps: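 Human umbilical vein endothelial cells were dosed with chemical and, after 24 h, fixed with 10% TCA, stained with 0.1% sulforhodamine B, and read at 560 nm to give total protein as a cytotoxicity measure. Bidirectional fitting relative to DMSO control.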

Assay [15] can be described thus: BSK_BE3C_SRB: Viability Assessment in the BioMAP Diversity Plus: BE3C Assay (AID 2283028). The settings on record: primary human bronchial epithelial cells. An outline of the steps:
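Cells (human bronchial epithelial, primary) are treated with chemicals, and after 24 h the parallel cultures are fixed in 10% TCA. These are then stained with 0.1% SRB and read at 560 nm. Gain or loss of signal is fitted relative to DMSO.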

Read-out in assay [16]: Thrombomodulin, THBD (gene 7056)
As to the kind of experiment: BSK_3C_Thrombomodulin: BioMAP Diversity Plus: 3C Assay for Thrombomodulin Biomarker Activity (AID 2283029). The following applies: primary human endothelial cells (HUVEC); actives raise or lower the signal. The essentials:
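Primary human umbilical vein endothelial cells (3C system) were exposed to chemical for 24 h, then thrombomodulin levels were measured by ELISA. Activity was fitted bidirectionally against the DMSO negative control as baseline.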

Assay [17] deals with Retinoic acid receptor RXR-alpha (Homo sapiens) (UniProt P19793). As to the kind of experiment: ATG_RXRa_TRANS: Attagene TRANS-FACTORIAL HepG2 Assay for human Retinoid X Receptor alpha (RXRa) (AID 2283012; active = hit-call score of the fitted dose curve at least 0.9, where 1 is the maximum). An outline of the steps:
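HepG2 cells transiently transfected with multiplexed GAL4-UAS reporter units and chimeric NR-GAL4 fusions, dosed 24 h. Reporter mRNA measured by RT-PCR, FAM labelling, HpaI digestion and capillary electrophoresis; gain-of-signal fitted relative to DMSO baseline.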

Read-out in assay [18]: Urokinase-type plasminogen activator receptor (uPAR), PLAUR (gene 5329)
As to the kind of experiment: BSK_4H_uPAR: BioMAP Diversity Plus: 4H Assay for Urokinase-type plasminogen activator receptor (uPAR) Biomarker Activity (AID 2283030). The following applies: primary human endothelial cells (HUVEC); actives raise or lower the signal. An outline of the steps:
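Cell-surface uPAR ELISA signal, measured 24 h after dosing human umbilical vein endothelial cells, was analyzed with bidirectional fitting relative to DMSO. Parallel SRB staining of total protein tracked overt cytotoxicity.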

For assay [19], the target named is human RAR-related Orphan Receptor gamma (RORg), RORC (gene 6097) (UniProt P51449). As to the kind of experiment: ATG_RORg_TRANS: Attagene TRANS-FACTORIAL HepG2 Assay for human RAR-related Orphan Receptor gamma (RORg) (AID 2283011; active = hit-call score of the fitted dose curve at least 0.9, where 1 is the maximum). The essentials: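 First, HepG2 liver cells were transfected with GAL4-UAS-driven reporter constructs and the RORg-Gal4 fusion. Next, they were treated with chemical for 24 h. Finally, reporter mRNA was quantified by RT-PCR and capillary electrophoresis, with upward activity fitted against DMSO.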

Assay [20] can be described thus: BSK_3C_Vis: BioMAP Diversity Plus: 3C Assay for Morphology Visualization (AID 2283025).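 Note: fitted both ways so gain or loss versus DMSO counts.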 The settings on record: primary human endothelial cells (HUVEC). An outline of the steps:
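Human umbilical vein endothelial cells in the 3C system were imaged by light microscopy 24 h after chemical dosing to record cell morphology. Activity was fitted bidirectionally against DMSO as negative control and baseline; the endpoint serves as a background control.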

This passage reports outcome and AC50 results from PubChem BioAssay (EPA / NIEHS).

Inconclusive results are not listed. Active and inactive are the calls of the source. Rule for the calls, unless noted: active = hit-call score of the fitted dose curve at least 0.9, where 1 is the maximum; inactive = score below 0.9.

Chain of E-selectin (Homo sapiens) (P16581 whole entry, looked up): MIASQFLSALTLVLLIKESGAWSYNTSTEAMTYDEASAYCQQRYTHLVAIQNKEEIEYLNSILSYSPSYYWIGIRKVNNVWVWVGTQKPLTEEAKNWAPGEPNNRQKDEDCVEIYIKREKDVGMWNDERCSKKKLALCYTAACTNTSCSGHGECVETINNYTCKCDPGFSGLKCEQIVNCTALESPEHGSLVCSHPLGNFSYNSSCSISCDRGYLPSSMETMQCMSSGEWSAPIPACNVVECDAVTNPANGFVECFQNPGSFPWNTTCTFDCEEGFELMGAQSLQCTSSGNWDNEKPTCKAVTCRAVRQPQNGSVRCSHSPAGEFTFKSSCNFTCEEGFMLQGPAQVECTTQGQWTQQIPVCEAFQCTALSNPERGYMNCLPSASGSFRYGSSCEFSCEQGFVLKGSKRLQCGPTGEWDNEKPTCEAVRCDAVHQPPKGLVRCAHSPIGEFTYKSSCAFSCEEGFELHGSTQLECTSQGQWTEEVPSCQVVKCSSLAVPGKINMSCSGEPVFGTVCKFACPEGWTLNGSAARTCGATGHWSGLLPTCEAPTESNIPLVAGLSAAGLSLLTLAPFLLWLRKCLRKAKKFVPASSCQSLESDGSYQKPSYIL
Chain of human Thyroid Receptor alpha (THRa1), THRA (gene 7067) (P10827 whole entry, looked up, the tested form may be a part): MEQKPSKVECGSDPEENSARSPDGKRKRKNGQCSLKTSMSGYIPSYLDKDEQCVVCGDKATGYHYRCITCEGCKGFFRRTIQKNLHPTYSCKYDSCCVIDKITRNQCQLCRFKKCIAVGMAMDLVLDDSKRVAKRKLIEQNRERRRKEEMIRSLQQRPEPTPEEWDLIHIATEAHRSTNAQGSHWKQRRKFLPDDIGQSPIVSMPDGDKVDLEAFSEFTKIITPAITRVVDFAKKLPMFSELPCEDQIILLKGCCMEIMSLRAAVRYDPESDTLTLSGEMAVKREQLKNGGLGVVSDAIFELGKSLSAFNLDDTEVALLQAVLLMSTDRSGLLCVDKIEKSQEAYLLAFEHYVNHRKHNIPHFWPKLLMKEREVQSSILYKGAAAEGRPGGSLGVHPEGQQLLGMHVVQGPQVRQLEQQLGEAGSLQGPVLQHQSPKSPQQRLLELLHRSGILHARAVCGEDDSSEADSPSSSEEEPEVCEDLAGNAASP
Chain of human Retinoid X Receptor beta (RXRb), RXRB (gene 6257) (P28702 whole entry, looked up, the tested form may be a part): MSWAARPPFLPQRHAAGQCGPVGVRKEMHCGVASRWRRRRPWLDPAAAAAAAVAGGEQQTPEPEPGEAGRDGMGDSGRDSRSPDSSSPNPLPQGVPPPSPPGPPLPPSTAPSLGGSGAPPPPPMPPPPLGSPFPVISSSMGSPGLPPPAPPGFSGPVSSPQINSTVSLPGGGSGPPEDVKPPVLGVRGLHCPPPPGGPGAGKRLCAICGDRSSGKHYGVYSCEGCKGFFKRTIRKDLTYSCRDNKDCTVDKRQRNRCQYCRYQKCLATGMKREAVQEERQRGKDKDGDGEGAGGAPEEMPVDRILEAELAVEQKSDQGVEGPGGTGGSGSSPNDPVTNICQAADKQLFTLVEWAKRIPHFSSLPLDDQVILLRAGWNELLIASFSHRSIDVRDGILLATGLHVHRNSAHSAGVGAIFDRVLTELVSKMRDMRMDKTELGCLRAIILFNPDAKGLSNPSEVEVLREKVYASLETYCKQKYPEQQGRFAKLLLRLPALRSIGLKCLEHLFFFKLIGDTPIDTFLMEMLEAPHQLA
Chain of human Vitamin D Receptor (VDR), VDR (gene 7421) (P11473 whole entry, looked up, the tested form may be a part): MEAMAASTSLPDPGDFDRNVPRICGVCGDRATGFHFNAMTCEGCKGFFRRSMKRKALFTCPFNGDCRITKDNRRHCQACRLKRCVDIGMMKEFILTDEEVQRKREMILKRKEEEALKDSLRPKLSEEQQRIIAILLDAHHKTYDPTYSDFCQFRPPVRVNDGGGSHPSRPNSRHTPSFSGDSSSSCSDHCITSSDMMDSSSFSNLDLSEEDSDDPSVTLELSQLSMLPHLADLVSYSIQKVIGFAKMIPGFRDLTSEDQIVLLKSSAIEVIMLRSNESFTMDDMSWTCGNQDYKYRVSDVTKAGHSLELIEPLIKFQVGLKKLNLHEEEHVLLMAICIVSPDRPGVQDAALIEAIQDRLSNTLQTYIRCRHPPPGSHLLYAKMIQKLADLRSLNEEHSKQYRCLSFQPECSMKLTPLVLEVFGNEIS
Chain of Retinoic acid receptor RXR-alpha (Homo sapiens) (P19793 whole entry, looked up, the tested form may be a part): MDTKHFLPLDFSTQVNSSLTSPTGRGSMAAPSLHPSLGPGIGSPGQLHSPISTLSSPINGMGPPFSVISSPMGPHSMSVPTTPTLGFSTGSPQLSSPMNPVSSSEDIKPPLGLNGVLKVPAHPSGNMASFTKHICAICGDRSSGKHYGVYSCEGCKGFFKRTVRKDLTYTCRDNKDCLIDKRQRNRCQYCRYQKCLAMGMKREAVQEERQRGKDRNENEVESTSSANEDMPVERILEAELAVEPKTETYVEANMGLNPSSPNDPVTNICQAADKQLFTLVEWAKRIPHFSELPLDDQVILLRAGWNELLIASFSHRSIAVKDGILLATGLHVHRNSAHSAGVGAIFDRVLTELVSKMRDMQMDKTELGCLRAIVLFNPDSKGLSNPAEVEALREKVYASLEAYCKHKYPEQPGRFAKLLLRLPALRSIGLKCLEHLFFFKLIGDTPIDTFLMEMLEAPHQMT
Chain of human RAR-related Orphan Receptor gamma (RORg), RORC (gene 6097) (P51449 whole entry, looked up, the tested form may be a part): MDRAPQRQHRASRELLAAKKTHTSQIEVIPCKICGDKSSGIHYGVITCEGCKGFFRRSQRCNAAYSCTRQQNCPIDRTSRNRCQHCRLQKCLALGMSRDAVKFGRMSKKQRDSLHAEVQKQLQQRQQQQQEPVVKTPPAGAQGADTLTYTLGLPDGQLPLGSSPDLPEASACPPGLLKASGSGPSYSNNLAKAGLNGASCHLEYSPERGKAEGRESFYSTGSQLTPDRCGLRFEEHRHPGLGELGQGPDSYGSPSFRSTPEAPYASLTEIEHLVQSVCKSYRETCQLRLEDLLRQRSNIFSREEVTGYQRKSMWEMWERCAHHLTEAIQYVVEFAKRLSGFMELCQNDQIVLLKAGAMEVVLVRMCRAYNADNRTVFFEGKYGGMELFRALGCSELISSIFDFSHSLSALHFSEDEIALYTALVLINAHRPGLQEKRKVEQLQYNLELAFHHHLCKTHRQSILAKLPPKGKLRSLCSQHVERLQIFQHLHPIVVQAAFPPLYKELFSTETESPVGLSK

In the case of `O=[N+]([O-])c1cc(Cl)ccc1Cl`, the outcome in assay [1] and in assay [2] was inactive.

Consider `CN(C)C(=O)Cl`, for which the outcome in assay [1], in [2], in [3], in assay [4], in assay [5] and in assay [6] was inactive. For the same molecule, the result in [7], in [8], in assay [9], in assay [10], in assay [11] and in assay [12] was inactive. In addition, the outcome in assay [13], in assay [14], in assay [15] and in [16] was inactive.

In the case of `CCC(C)(C)c1ccc(O)cc1`, the result in [17], in [4], in assay [5], in assay [6], in assay [7] and in [8] was inactive. In addition, the result in assay [9], in assay [11], in [12], in assay [13], in assay [14] and in assay [15] was inactive. Further, the result in [16] was inactive. In assay [1], the concentration at half-maximal activity (AC50) is 9.83 µM (active).

Take `O=C(CBr)OCc1ccccc1`: the call in assay [17] was inactive.

Consider `CCCN(CCC)c1c([N+](=O)[O-])cc(C(C)C)cc1[N+](=O)[O-]`, for which the molecule was called inactive in assay [17], in assay [2], in [3], in assay [4], in assay [9] and in assay [10]. Besides, the result in assay [12], in assay [13], in [15], in [16] and in assay [18] was inactive. Also, the AC50 in [1] was 17.9 µM (active); in [5], 32 µM (active); in [6], 20 µM (active); in assay [7], 28.5 µM (active); in [8] it was 31.2 µM (active); in assay [11], 28.9 µM (active). Also, the AC50 in assay [14] was 32.8 µM (active).

With `O=S1(=O)OCC2C(CO1)C1(Cl)C(Cl)=C(Cl)C2(Cl)C1(Cl)Cl` (centres undefined), the result in assay [17], in assay [3], in [4], in assay [5], in assay [8] and in [9] was inactive. Moreover, the outcome in assay [12], in assay [15] and in assay [16] was inactive. In addition, the AC50 in [6] is 10.1 µM (active); in assay [7], 24.1 µM (active); in assay [11], 20 µM (active); in assay [13] it was 12.2 µM (active); in assay [14] it was 12.3 µM (active); in assay [18], 9.1 µM (active).

Turning to `CCOC(=O)c1ccccc1N`, the molecule was called inactive in assay [19], in assay [2] and in assay [10].

As for `CCN(CC)C1CCCCC1`, the molecule was classed as inactive in assay [19] and in [10].

Consider `CCCCN(CCCC)SN(C)C(=O)Oc1cccc2c1OC(C)(C)C2`, for which the molecule was classed as inactive in assay [17], in assay [4], in assay [9], in [12], in [15] and in assay [16]. Moreover, the half-maximal activity concentration (AC50) in [1] was 68.3 µM (active); in assay [5], 30.6 µM (active); in assay [6] it was 26 µM (active); in assay [7] it was 29.8 µM (active); in [8], 36.4 µM (active); in [11] it was 29.5 µM (active). Further, the concentration at half-maximal activity (AC50) in assay [13] was 20.2 µM (active); in assay [14], 27.2 µM (active); in assay [18], 37.1 µM (active).

`CCOc1ccc(C(C)(C)COCc2cccc(Oc3ccccc3)c2)cc1`: the outcome in assay [1], in assay [2], in [3], in assay [4], in assay [5] and in [6] was inactive. The result in [7], in [8], in assay [9], in assay [10], in assay [11] and in assay [12] was inactive. Also, the result in assay [13], in [14], in [15], in assay [16] and in assay [18] was inactive.

For `CCOP(=S)(OCC)SCSCC`, the call in assay [17], in [4], in assay [5], in assay [6], in [7] and in assay [8] was inactive. Further, the outcome in assay [9], in assay [10], in [11], in [12], in assay [20] and in [13] was inactive. Further, the outcome in [14], in [15] and in assay [16] was inactive. In assay [1], the concentration at half-maximal activity (AC50) is 48.2 µM (active).
